Targets with a hit are over-represented here; the source holds about 7,900 in all. About 0.6% of all pairs of compound and target were hits.
How the values were obtained:
Test in all cases: log2 fold change, soluble protein after heating vs DMSO (PISA); higher = thermal stabilisation; K562 cells, 10 uM, 30 min; active = over 0.2 and 3.5 SD of the protein, either way, in both replicates (recomputed)
erlotinib = compound: C#Cc1cccc(Nc2ncnc3cc(OCCOC)c(OCCOC)cc23)c1 [erlotinib]
Procedure, shortened: (§1)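 Soluble protein was quantified by TMTpro 16plex LC-MS/MS after channel sums were equalised. It was obtained as the supernatant after 21,000xg for 90 min from pooled aliquots of K562 cells (2×10^6 cells/mL, 10 μM compound, 30 min) heated for 3 min across 48°C-58°C and extracted in PBS with 0.5% NP-40 at 4°C. Thermal stability values are relative to control samples and come from duplicates. They are given as log2 fold changes.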

[1] = compound: C/C(=N\NC(=O)C1=CC(=CC=C1)S(=O)(=O)N2CCOCC2)/C3=C(C=CC(=C3)Cl)O
Procedure, shortened: as §1

[2] = compound: C1=CC(=C(C=C1Cl)C2=NC3=NC=CN=C3C(=N2)NC4=CC=NC=C4)F
Procedure, shortened: as §1

[3] = compound: C1=CC(=CC=C1C2=NC3=C(N2)C=C(C=C3)C(=O)N)OC4=CC=C(C=C4)Cl
Procedure, shortened: as §1

[4] = compound: C1=CC2=C(C=CC(=C2)/C=C\3/C(=O)NC(=NCC4=CC=CS4)S3)N=C1
Procedure, shortened: as §1

[5] = compound: C1=CC2=NC=CN=C2C=C1/C=C/3\C(=O)NC(=O)S3
Procedure, shortened: as §1

[6] = compound: C1=CC=C(C=C1)C2=NC(=C(N2)C3=CC=NC=C3)C4=CC(=C(C=C4)Cl)O
Procedure, shortened: as §1

[7] = compound: C1=CC=C2C(=C1)C3=NNC4=CC=CC(=C43)C2=O
Procedure, shortened: as §1

[8] = compound: C1CCN(C1)C(=O)NC2=CC=CC(=C2)NC3=NC=C(C(=N3)NCCC4=CN=CN4)Br
Procedure, shortened: as §1

[9] = compound: C1CN(CCC1(CC2=CC=C(C=C2)Cl)N)C3=NC=NC4=C3C=CN4
Procedure, shortened: as §1

Measured: log2 fold change

MRPS15 (UniProt P82914)
inactive: erlotinib -0.061 | [1] -0.201 | [2] -0.119 | [3] 0.089 | [4] 0.069 | [5] 0.064 | [6] 0.021 | [7] 0.106 | [8] -0.045 | [9] -0.108

NIBAN1 (UniProt Q9BZQ8)
UniProt Q9BZQ8, sequence (Q9BZQ8 whole entry, looked up): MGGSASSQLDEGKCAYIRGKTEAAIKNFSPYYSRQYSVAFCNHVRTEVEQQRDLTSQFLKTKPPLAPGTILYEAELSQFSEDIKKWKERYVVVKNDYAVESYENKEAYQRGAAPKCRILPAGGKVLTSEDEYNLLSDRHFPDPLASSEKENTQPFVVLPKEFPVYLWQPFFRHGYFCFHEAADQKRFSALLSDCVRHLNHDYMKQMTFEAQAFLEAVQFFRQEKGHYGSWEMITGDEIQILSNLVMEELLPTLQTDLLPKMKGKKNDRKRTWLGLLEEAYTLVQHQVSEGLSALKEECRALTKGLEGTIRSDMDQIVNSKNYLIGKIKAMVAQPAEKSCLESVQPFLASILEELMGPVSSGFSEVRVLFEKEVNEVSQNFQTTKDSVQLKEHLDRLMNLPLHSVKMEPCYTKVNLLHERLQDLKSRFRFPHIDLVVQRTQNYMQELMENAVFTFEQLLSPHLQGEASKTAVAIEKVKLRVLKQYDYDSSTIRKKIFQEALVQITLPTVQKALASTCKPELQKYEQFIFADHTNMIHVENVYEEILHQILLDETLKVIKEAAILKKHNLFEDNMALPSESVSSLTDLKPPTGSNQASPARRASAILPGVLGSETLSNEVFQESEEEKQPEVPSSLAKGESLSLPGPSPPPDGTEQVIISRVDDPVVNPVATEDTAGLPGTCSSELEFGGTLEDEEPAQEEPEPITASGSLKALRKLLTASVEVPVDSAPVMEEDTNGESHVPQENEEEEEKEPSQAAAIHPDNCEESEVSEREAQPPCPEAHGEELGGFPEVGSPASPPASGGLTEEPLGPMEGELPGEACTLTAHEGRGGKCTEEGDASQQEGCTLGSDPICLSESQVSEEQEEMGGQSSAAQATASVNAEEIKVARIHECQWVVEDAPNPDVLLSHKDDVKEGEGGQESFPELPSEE
inactive: erlotinib 0.014 | [1] 0.103 | [2] -0.022 | [3] 0.017 | [4] 0.058 | [5] -0.009 | [6] -0.005 | [7] -0.047 | [8] -0.017 | [9] -0.06

NOP53 (UniProt Q9NZM5)
inactive: erlotinib -0.201 | [1] -0.272 | [2] -0.231 | [3] 0.005 | [4] -0.298 | [5] 0.036 | [6] -0.147 | [7] -0.121 | [8] 0.058 | [9] -0.387

MSL1 (UniProt Q68DK7)
UniProt Q68DK7, sequence (Q68DK7 whole entry, looked up): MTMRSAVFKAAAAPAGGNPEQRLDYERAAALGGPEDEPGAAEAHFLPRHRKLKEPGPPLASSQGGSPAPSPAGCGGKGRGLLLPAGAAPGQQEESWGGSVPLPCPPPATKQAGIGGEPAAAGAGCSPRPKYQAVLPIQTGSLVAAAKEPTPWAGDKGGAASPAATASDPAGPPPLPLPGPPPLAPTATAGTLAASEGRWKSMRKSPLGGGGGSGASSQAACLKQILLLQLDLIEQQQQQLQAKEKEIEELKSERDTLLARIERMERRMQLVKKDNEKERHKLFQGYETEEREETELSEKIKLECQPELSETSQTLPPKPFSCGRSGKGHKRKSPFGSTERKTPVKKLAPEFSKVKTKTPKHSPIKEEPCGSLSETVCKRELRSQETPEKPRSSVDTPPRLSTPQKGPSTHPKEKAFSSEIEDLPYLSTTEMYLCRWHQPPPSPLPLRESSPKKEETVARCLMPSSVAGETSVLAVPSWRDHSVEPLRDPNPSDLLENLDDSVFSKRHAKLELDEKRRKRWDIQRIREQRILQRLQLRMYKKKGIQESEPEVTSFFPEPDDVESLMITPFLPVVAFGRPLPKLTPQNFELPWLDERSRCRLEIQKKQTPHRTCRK
inactive: erlotinib 0.185 | [2] 0.106 | [3] -0.193 | [4] 0.069 | [5] -0.033 | [6] 0.066 | [7] -0.026
active: [1] -0.603

NDUFA6 (UniProt P56556)
UniProt P56556, sequence (P56556 whole entry, looked up): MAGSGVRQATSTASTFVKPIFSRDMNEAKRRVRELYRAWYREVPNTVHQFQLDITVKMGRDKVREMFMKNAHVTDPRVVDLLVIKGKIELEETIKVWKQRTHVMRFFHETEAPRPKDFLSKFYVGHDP
inactive: erlotinib 0.014 | [1] 0.133 | [2] 0.11 | [3] -0.015 | [4] -0.045 | [5] 0.002 | [6] 0.104 | [7] 0.042 | [8] -0.031 | [9] -0.008

MRPS9 (UniProt P82933)
inactive: erlotinib -0.057 | [1] -0.019 | [2] -0.087 | [3] 0.137 | [4] 0.019 | [5] 0.04 | [6] 0.023 | [7] 0.043 | [8] 0.002 | [9] -0.095

NDUFA12 (UniProt Q9UI09)
UniProt Q9UI09, sequence (Q9UI09 whole entry, looked up): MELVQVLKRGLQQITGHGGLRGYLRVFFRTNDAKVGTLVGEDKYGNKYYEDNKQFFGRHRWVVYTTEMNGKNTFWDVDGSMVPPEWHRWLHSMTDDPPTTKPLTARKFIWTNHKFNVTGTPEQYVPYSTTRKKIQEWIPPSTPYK
inactive: erlotinib -0.014 | [1] 0.011 | [2] 0.016 | [3] 0.147 | [4] 0.075 | [5] 0.001 | [6] 0.061 | [7] -0.007 | [8] 0.028 | [9] -0.031

MRPS33 (UniProt Q9Y291)
inactive: erlotinib 0.023 | [1] -0.018 | [2] -0.129 | [3] 0.021 | [4] 0.019 | [5] 0.032 | [6] -0.043 | [7] 0.018 | [8] 0.026 | [9] -0.133

NAP1L1 (UniProt P55209)
UniProt P55209, sequence (P55209 whole entry, looked up): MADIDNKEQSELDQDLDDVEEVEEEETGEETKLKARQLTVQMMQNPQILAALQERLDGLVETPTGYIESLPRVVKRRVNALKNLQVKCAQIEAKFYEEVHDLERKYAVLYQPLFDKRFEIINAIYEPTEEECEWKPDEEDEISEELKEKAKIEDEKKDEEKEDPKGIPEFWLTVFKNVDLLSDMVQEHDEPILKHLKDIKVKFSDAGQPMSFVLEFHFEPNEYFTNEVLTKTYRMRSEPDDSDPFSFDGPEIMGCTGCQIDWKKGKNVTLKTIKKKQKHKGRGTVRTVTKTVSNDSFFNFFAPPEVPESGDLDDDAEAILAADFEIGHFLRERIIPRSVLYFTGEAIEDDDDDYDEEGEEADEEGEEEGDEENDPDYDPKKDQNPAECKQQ
inactive: erlotinib -0.021 | [1] 0.006 | [2] 0.036 | [3] 0.035 | [4] -0.048 | [5] 0.066 | [6] 0.026 | [7] -0.018 | [8] -0.02 | [9] 0.07

MTOR (UniProt P42345)
inactive: erlotinib 0.015 | [1] 0.041 | [2] 0.021 | [3] -0.011 | [4] 0.036 | [5] 0.047 | [6] 0.034 | [7] -0.004 | [8] 0.065 | [9] -0.03

NDUFB8 (UniProt O95169)
UniProt O95169, sequence (O95169 whole entry, looked up): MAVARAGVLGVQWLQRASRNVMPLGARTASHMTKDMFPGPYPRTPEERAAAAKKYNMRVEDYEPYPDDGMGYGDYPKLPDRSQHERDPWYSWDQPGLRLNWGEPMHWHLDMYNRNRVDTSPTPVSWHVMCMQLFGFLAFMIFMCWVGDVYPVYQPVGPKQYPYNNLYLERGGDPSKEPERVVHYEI
inactive: erlotinib -0.026 | [1] -0.047 | [2] 0.129 | [3] 0.005 | [4] 0.033 | [5] 0.087 | [6] -0.026 | [7] 0.07 | [8] -0.008 | [9] 0.06

NMNAT1 (UniProt Q9HAN9)
UniProt Q9HAN9, sequence (Q9HAN9 whole entry, looked up): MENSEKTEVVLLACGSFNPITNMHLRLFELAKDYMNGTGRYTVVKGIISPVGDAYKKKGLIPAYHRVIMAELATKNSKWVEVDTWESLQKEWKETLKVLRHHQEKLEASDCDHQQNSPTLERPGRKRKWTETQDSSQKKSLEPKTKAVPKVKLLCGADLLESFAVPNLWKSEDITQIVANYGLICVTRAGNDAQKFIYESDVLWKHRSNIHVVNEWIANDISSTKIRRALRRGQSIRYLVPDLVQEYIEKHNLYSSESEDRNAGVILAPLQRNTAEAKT
inactive: erlotinib 0.033 | [1] -0.145 | [2] -0.302 | [3] -0.111 | [4] -0.032 | [5] 0.03 | [6] -0.102 | [7] -0.008 | [8] 0.157 | [9] -0.046

NECTIN2 isoform 2 (UniProt Q92692)
UniProt Q92692, sequence (Q92692 whole entry, looked up): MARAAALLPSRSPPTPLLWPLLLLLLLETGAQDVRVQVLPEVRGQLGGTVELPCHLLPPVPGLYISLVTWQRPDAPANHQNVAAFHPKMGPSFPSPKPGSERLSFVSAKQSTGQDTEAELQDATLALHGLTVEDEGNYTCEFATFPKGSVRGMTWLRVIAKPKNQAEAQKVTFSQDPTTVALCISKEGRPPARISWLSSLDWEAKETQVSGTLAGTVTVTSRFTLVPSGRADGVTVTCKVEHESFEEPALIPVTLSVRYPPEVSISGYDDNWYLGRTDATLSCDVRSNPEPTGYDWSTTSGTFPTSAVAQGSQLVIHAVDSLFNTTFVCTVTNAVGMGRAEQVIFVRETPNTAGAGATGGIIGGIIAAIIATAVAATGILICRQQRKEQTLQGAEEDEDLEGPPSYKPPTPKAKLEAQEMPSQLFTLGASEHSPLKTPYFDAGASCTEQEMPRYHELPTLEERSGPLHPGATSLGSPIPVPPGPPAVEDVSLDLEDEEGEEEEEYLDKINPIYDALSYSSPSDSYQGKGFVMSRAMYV
inactive: erlotinib -0.151 | [1] 0.006 | [2] -0.386 | [3] 0.117 | [4] 0.168 | [5] -0.345 | [6] -0.029 | [7] -0.034

NFATC2IP (UniProt Q8NCF5)
UniProt Q8NCF5, sequence (Q8NCF5 whole entry, looked up): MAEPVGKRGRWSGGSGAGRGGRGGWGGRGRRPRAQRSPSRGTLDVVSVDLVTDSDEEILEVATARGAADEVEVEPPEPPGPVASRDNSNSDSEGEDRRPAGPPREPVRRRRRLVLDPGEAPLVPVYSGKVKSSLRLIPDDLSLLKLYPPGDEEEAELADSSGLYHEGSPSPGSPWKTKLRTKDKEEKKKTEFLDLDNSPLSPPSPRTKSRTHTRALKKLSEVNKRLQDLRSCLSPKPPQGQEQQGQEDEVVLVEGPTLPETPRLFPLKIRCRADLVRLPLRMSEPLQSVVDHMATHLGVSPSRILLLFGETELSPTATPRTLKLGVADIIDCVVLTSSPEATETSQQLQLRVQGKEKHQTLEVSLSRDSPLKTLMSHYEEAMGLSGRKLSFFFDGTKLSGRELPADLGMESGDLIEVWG
inactive: erlotinib -0.051 | [1] 0.131 | [2] -0.034 | [3] 0.014 | [4] 0.018 | [5] 0.085 | [6] -0.029 | [7] -0.014 | [8] -0.117 | [9] 0.061

NRGN (UniProt Q92686)
UniProt Q92686, sequence (Q92686 whole entry, looked up): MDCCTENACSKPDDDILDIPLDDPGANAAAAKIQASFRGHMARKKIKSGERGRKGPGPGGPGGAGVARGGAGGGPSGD
inactive: erlotinib 0.066 | [1] 0.086 | [2] 0.054 | [3] -0.074 | [4] -0.264 | [5] -0.027 | [6] 0.139 | [7] 0.105

MMS19 isoform 8 (UniProt Q96T76)
UniProt Q96T76, sequence (Q96T76 whole entry, looked up): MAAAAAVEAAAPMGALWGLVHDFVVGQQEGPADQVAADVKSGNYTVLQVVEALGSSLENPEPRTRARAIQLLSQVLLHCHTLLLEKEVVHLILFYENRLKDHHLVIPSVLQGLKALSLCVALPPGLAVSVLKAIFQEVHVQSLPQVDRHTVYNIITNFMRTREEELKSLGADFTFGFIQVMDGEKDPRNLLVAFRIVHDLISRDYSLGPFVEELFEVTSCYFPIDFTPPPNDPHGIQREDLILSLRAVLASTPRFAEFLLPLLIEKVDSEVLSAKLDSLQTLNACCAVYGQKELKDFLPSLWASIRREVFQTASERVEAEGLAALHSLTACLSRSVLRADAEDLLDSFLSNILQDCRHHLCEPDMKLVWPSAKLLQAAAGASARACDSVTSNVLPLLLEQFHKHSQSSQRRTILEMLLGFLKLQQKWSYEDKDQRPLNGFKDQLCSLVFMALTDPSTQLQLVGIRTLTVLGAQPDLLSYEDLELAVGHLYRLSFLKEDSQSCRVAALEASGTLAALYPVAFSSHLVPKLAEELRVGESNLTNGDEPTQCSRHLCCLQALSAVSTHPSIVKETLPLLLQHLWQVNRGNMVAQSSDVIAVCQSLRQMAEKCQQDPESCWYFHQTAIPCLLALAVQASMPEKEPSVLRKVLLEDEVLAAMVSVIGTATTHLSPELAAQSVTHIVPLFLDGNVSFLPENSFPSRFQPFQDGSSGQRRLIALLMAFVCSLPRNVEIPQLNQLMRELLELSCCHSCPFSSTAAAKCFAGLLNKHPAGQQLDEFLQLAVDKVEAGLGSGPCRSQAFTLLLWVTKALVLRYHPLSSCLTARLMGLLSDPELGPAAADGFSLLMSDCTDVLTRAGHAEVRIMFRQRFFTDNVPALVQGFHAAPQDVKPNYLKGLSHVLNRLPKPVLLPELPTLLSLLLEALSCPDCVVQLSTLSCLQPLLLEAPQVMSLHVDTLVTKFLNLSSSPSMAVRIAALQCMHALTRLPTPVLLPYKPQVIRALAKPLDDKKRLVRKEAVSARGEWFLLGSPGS
inactive: erlotinib -0.01 | [1] 0.001 | [2] 0.044 | [3] -0.025 | [4] 0.113 | [5] 0.053 | [6] 0.05 | [7] 0.016 | [8] -0.01 | [9] -0.01

— the supplement of paper PMC10849652
